Experimental data reported in ChEMBL document CHEMBL4513216, “Probing the Open Global Health Chemical Diversity Library for Multistage-Active Starting Points for Next-Generation Antimalarials” (ACS Infect Dis, 2020).
Among all 69,000 compounds or so, about 8,600 (12%) showed an effect of 50% or more. The full list was thinned out, with strong results kept by preference.

test system: Plasmodium berghei; test: Screen against P. berghei liver stage (PbLuc), transformed with Luciferase, at 10uM; format: functional, HepG2; conditions: tested at 10 uM

Going from `O=C(c1cnc(-c2cnccn2)s1)N1CCCC1Cn1cccn1` (stereo unspecified) to `CCN(C(C)=O)c1nc(CN2CCCC2Cn2cncn2)cs1` (stereo unspecified), the INHIBITION rises from -21.5% to -6.44%.

Compared with `O=C(NCc1ccccc1)N1CCC2(CC(=O)N(c3ccccc3)C2)C1` (stereo unspecified), `CN(C)C(=O)N1CCC2(CC(=O)N(c3ccc4c(c3)OCO4)C2)C1` (stereo unspecified) is higher in INHIBITION: -14.7% for the first, -4.02% for the second.

Going from `COCCN1CCC(C(=O)N(C)Cc2cccc(Cl)c2)C1` (stereo unspecified) to `COCCN1CCC(C(=O)N(C)Cc2c[nH]c3ccc(C)cc23)C1` (stereo unspecified), the INHIBITION rises from 13.9% to 39.9%.

Going from `COCCN1CCC(C(=O)N(C)CCOc2ccc(C)cc2Cl)C1` (stereo unspecified) to `COc1ccc(C)cc1NC(=O)Nc1cnc(N2CCCC2)nc1`, the INHIBITION falls from 59.3% to 45.5%.

Compared with `Cc1cn(-c2ccccc2)nc1NS(=O)(=O)c1ccc(C(=O)O)cc1F`, `CCc1cccc(C)c1NC(=O)c1ccccc1N(C)S(C)(=O)=O` is higher in INHIBITION: -20% for the first, 25.8% for the second.

Compared with `CC(=O)NCc1cc2n(n1)CCN(Cc1cccc(Cl)c1Cl)C2`, `CSc1ccccc1CN1CCn2nc(CNC(C)=O)cc2C1` is higher in INHIBITION: -26.8% for the first, 55.4% for the second.

Compared with `CC(=O)NCc1cc2n(n1)CCN(Cc1ccccc1OC(F)(F)F)C2`, `CCc1ccccc1CN1CCn2nc(CNC(C)=O)cc2C1` is lower in INHIBITION: 53.8% for the first, 22% for the second.

First: CSc1ccccc1CN1CCn2nc(CNC(=O)N(C)C)cc2C1
Second: CSc1ccccc1CN1CCCn2nc(CNC(=O)N(C)C)cc2C1
The INHIBITION of the first is higher: 4.97% for the first, -19.4% for the second.

Compared with `O=C(c1ccc2c(c1)COC2)N1CCN(CCO)CC1`, `CCN1CCN(C(=O)c2cccn2Cc2ccccc2)CC1` is lower in INHIBITION: 21.5% for the first, -4.94% for the second.

First: c1ncc2c(n1)CN(Cc1nc(-c3ccsc3)no1)CC2
Second: O=C1CC2(CCN(Cc3ccsc3)C2)CN1c1ccc2c(c1)OCO2 (stereo unspecified)
The INHIBITION of the first is lower: -16% for the first, 55.5% for the second.

Going from `NC(=O)CN(Cc1ncc(-c2ccc(F)cc2)o1)C1CCCC1` to `N[C@@H]1CCCN(C(=O)Cc2c[nH]c3ccccc23)[C@H]1c1ccccc1F`, the INHIBITION rises from -13.6% to 32.5%.

Compared with `CSCC[C@H](NC(=O)CCn1cc(C(C)=O)c2ccccc21)C(=O)O`, `Cc1cc(=O)[nH]cc1C(=O)N1CCN(C)c2ccccc2C1` is higher in INHIBITION: -35.7% for the first, 42.8% for the second.

First: CC(C)c1nnc2n1CC(CNCc1ccc3c(c1)OCCO3)CC2 (stereo unspecified)
Second: Cn1cc(CN2CCC3(CC(=O)N(c4ccc5c(c4)OCO5)C3)C2)cn1 (stereo unspecified)
The INHIBITION of the first is lower: 17% for the first, 27.3% for the second.

Going from `COc1ccc(NC(=O)Nc2cnc(N3CCN(C)CC3)nc2)cc1Cl` to `COc1ccc(C)cc1NC(=O)Nc1cnc(N2CCN(C)CC2)nc1`, the INHIBITION falls from 45% to 38.7%.

First: Cc1ccc(NC(=O)Nc2cnc(N3CCN(C)CC3)nc2)cc1
Second: Cc1ccc(NC(=O)Nc2cnc(N3CCN(C)CC3)nc2)c(Cl)c1
The INHIBITION of the first is lower: 37.4% for the first, 57.6% for the second.

Going from `COc1ccc(C)cc1NC(=O)Nc1cnc(N2CCOCC2)nc1` to `Cc1cccc(N2CCN(CCC(=O)NCc3cnc(C)cn3)CC2)c1`, the INHIBITION falls from 50.2% to 45.8%.

Going from `C[C@H]1C(=O)NC[C@H]2CN(Cc3ccccc3)C[C@H]21` to `CN(C)C(=O)CN1C[C@H]2CC[C@@H](C1)N(C(=O)Cc1ccccc1Cl)C2`, the INHIBITION rises from -9.27% to 25.1%.

Going from `CCS(=O)(=O)NCC(Cc1cccc(F)c1)N1CCNC1=O` (stereo unspecified) to `CCN(CC)S(=O)(=O)NCC(O)c1c(Cl)cccc1Cl` (stereo unspecified), the INHIBITION falls from 23.1% to -20%.

Compared with `CC(Cn1cccn1)NC(=O)Nc1ccccn1` (stereo unspecified), `CC(C)n1nccc1NC(=O)CN1CCc2sccc2C1` is higher in INHIBITION: -4.16% for the first, 49.3% for the second.

Compared with `CCc1ncc(C(=O)c2ccc(OC)cc2)n1C`, `CCCc1ncc(C(=O)c2ccc(OC)cc2)n1C` is lower in INHIBITION: 54.2% for the first, 0.29% for the second.

First: COc1ccc(C(=O)c2cnc(C(C)C)n2C)cc1
Second: CCNCCOc1ccc(-c2cc(N)nc3[nH]ccc23)cc1
The INHIBITION of the first is lower: 33.9% for the first, 59.5% for the second.

Going from `COCCC(Cc1cccc(Br)c1)C(=O)NCC(N)=O` (stereo unspecified) to `Cc1cccc(N2CCN(CCC(=O)NCc3cccnc3)CC2)c1`, the INHIBITION rises from 12.3% to 27.6%.

Going from `CNc1cc(-c2cccc(CN)c2)c2cc[nH]c2n1` to `Nc1cc(-c2cc(O)cc(C(=O)O)c2)c2cc[nH]c2n1`, the INHIBITION rises from 5.91% to 35.4%.

First: Cc1ccc(N2CCC3(CCN(C(=O)N(C)C)CC3)CC2)nn1
Second: CCc1nnc(CNC(=O)CCN2CCN(c3cccc(C)c3)CC2)s1
The INHIBITION of the first is lower: 35.4% for the first, 52.1% for the second.

Compared with `CC(C)(CCS(C)(=O)=O)CNC(=O)NC1CCCC1(C)C` (stereo unspecified), `Cc1c[nH]nc1C1CCCCN1C(=O)CNS(C)(=O)=O` (stereo unspecified) is higher in INHIBITION: -21.9% for the first, 48.6% for the second.

Going from `Cn1nccc1NC(=O)CN1CCc2sccc2C1` to `O=C(CN1CCc2sccc2C1)Nc1ccnc2ccnn12`, the INHIBITION rises from 18.6% to 82.2%.

Compared with `CCn1c(C)nnc1SCCNc1cc(OC)ncn1`, `CCn1nc(C)c(NC(=O)CN(C)C(C)c2ccon2)c1C` (stereo unspecified) is lower in INHIBITION: 22.1% for the first, -22.1% for the second.

Going from `CCCn1cc(CN2CCCC2c2nccc(CN(C)C)n2)cn1` (stereo unspecified) to `Cc1c[nH]nc1C1CCCCN1C(=O)CCn1nccc1C` (stereo unspecified), the INHIBITION rises from 25.6% to 57.5%.

Compared with `Cc1cccc(N2CCN(CCC(=O)NCc3ccc(C)s3)CC2)c1`, `Cc1cccc(N2CCN(CCC(=O)NCc3nnc[nH]3)CC2)c1` is lower in INHIBITION: 71.2% for the first, -10.6% for the second.

Going from `CCc1nnc(CNC(=O)CCCN2CCCCC2)s1` to `CN(C)C(=O)CN1C[C@H]2CC[C@@H](C1)N(C(=O)CCCn1cncn1)C2`, the INHIBITION falls from 25.1% to 8.07%.

Compared with `CN1CCN(Cc2cccnc2)C2(CCN(C3CCOCC3)C2)C1=O` (stereo unspecified), `O=C1CC2(CCN(Cc3ccncc3)C2)CN1c1ccc2c(c1)OCO2` (stereo unspecified) is higher in INHIBITION: -33.9% for the first, 31.1% for the second.

Compared with `CC(=O)NCCNC(=O)c1cnc(C(C)(C)C)s1`, `Cc1cnn(CCC(=O)N2C[C@@H]3CC[C@H]2CN(CC(=O)N(C)C)C3)c1` is higher in INHIBITION: 30.6% for the first, 38.5% for the second.

Going from `Cc1csc(Nc2nccnc2C2CCCN2CC(N)=O)n1` (stereo unspecified) to `Cc1c[nH]nc1C1CCCCN1C(=O)CC1(O)CCCCC1` (stereo unspecified), the INHIBITION rises from -13.7% to 24.8%.

Going from `CCS(=O)(=O)N1CCC2(CC(=O)N(c3ccc4c(c3)OCO4)C2)C1` (stereo unspecified) to `O=C1CC2(CCN(Cc3ccoc3)C2)CN1c1ccc2c(c1)OCO2` (stereo unspecified), the INHIBITION rises from -30.6% to 60.3%.

Going from `CN(C)C(=O)CN1C[C@H]2CC[C@@H](C1)N(C(=O)CCn1cncn1)C2` to `Cc1ccnn1CCC(=O)N1C[C@@H]2CC[C@H]1CN(CC(=O)N(C)C)C2`, the INHIBITION falls from 56.8% to 55.6%.

Work on `O=C(CCn1cncn1)N1C[C@@H]2CC[C@H]1CN(Cc1ccncc1)C2` yielded an INHIBITION of 22.4%.
